In PMC10668032, “Altered binding affinity of SIX1-Q177R correlates with enhanced WNT5A and WNT pathway effector expression in Wilms tumor”:
In all, about 33,000 sequences were measured (“e-score”: median about -0.053, highest 2% from about 0.38 on). The full list was thinned out, with the highest values kept by preference.

What follows are sequences tested against T1, SIX1 homeodomain (reference allele) (human, UniProt Q15475 108-198) (assay: universal protein binding microarray; Universal all-10-mer PBM (8x60K, AMADID 030236), 300 nM GST-tagged protein, Alexa Fluor 488 anti-GST; buffer, salt, pH and temperature not stated (as in Berger); high values mean tight binding). Settings: protein: ivt; tags: N-terminal GST; dsDNA, one strand shown.
T1 sequence: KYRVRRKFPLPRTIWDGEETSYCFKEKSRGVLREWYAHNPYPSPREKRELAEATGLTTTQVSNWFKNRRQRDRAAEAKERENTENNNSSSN
In short: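 Binding was expressed as 8-mer E-scores calculated with the Universal PBM Analysis Suite. The GST-tagged homeodomains, made by in vitro transcription/translation, were applied in duplicate at 300 nM final concentration to universal 'all 10-mer' protein binding microarrays (8×60K format).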

Sequence	binding signal [E-score]
CGATACAA	0.288 ± 0.0425
GAATAATC	0.209 ± 0.0094
TATACGAA	0.164 ± 0.00791
AGGGGATC	0.426 ± 0.0173
TAATATCA	0.34 ± 0.0768
CATATCTC	0.342 ± 0.0177
AAGACACC	0.347 ± 0.0269
AATAACAC	0.151 ± 0.0395
GCGATACA	0.3759 ± 0.00354
ATGAGAAG	0.176 ± 0.0788
ATCATGTA	0.257 ± 0.0225
TAATACTA	0.276 ± 0.0717
TATAACAA	0.2242 ± 0.00053
ACTGATCG	0.156 ± 0.0405
ATAAGTAT	0.235 ± 0.0716
CAGATCAC	0.3666 ± 0.00216
ATCGAAGA	0.293 ± 0.0315
AATCCGAG	0.237 ± 0.07
GTGGATCA	0.4 ± 0.0347
CGCGATCC	0.391 ± 0.0245
AGGTATAA	0.242 ± 0.0818
CCATCTCA	0.164 ± 0.00629
ATGGATAG	0.247 ± 0.00822
GGGTTAGA	0.16 ± 0.0278
AGGATATC	0.466 ± 0.0183
GCGACACC	0.412 ± 0.0314

Sequence	binding signal [E-score]
CGATACTC	0.45435 ± 0.000368
ACACGATA	0.384 ± 0.0253
ACACCGGC	0.28 ± 0.0468
GCATCCGA	0.203 ± 0.0461
AGATAGTA	0.24 ± 0.0305
ATATCAAC	0.418 ± 0.0449
CAAAGATC	0.209 ± 0.0122
AGATCACC	0.317 ± 0.00333
CGGATATC	0.473 ± 0.0121
ATCCCCGC	0.326 ± 0.0778
GACACGTA	0.211 ± 0.0335
CCAGGGTA	0.221 ± 0.0174
AGTTGTAT	0.215 ± 0.0407
ATTAATCG	0.16 ± 0.0622
AATTGATA	0.344 ± 0.0859
GGCCGATA	0.29107 ± 0.000269
GGCAATAC	0.181 ± 0.00926
AGGTTTAT	0.199 ± 0.0561
ATAGCCAT	0.218 ± 0.0172
ATCAGTCA	0.2227 ± 0.00177
ATAGTCTC	0.151 ± 0.0259
AGATATAT	0.337 ± 0.0754
ACACCCAC	0.221 ± 0.0764
ATCATCAC	0.228 ± 0.00571
ACCCGTAG	0.156 ± 0.0429
AGGATCCC	0.379 ± 0.00668

Sequence	binding signal [E-score]
ATCGCGTA	0.189 ± 0.0511
GACATATC	0.386 ± 0.0597
ATACGGGG	0.335 ± 0.018
AAGGGTGA	0.21 ± 0.0127
GGATCTAA	0.285 ± 0.00708
ATATACCC	0.446 ± 0.0125
CTCCGGTA	0.244 ± 0.0299
ATGATCAT	0.246 ± 0.029
AGATCCTG	0.252 ± 0.0351
GTGTCAAA	0.311 ± 0.019
TATCTACA	0.167 ± 0.0212
GCTATCCC	0.281 ± 0.0159
ATCGCTAG	0.279 ± 0.0337
CGGATACG	0.38745 ± 0.000205
CATTATCC	0.326 ± 0.00937
ACATGATC	0.279 ± 0.0144
CCATCTGA	0.259 ± 0.0253
ACCCATCT	0.204 ± 0.0603
CATGACAC	0.35 ± 0.0169
CATAATAC	0.34 ± 0.0222
ACCGATAC	0.453 ± 0.017
ATACCGGG	0.399 ± 0.016
CGTATTAC	0.26 ± 0.0203
ATACACAG	0.289 ± 0.0145
ATACGTAC	0.336 ± 0.0217
AAAATATC	0.154 ± 0.121

Sequence	binding signal [E-score]
AGATCGGA	0.255 ± 0.00445
CAATGATC	0.31 ± 0.0312
CCGATACC	0.478 ± 0.00955
CATATTAC	0.219 ± 0.0138
TACTCGAA	0.152 ± 0.00667
GATAACCA	0.213 ± 0.00941
AACAATAT	0.253 ± 0.0623
CAGGATCC	0.354 ± 0.0257
GATCACAA	0.31 ± 0.0262
AAACCCGG	0.163 ± 0.0401
GATCGATC	0.362 ± 0.0437
ATCCAAGA	0.155 ± 0.0124
ATCAATCA	0.221 ± 0.00233
ATACCAGA	0.299 ± 0.0031
GATCGAGA	0.295 ± 0.041
GCGTGATA	0.437 ± 0.0364
AGATAGTC	0.172 ± 0.0352
ATCGACAC	0.306 ± 0.0819
CCTATACG	0.153 ± 0.0436
CGGGTGTC	0.439 ± 0.025
ATACGGTC	0.256 ± 0.0328
AACACCCT	0.21 ± 0.0269
GGTCTCAC	0.203 ± 0.0591
AAAGTATA	0.173 ± 0.149
CTGATCCC	0.416 ± 0.02
GACCATGA	0.216 ± 0.0376

Sequence	binding signal [E-score]
CTATGAGA	0.177 ± 0.0191
ACTCGGGG	0.212 ± 0.0491
ATATATCC	0.438 ± 0.0246
AACCCATA	0.263 ± 0.0634
GCGTATAA	0.16 ± 0.104
CAGTGATA	0.417 ± 0.0231
CCACACCG	0.151 ± 0.104
TATCAAAA	0.342 ± 0.1
ACGGATAT	0.4283 ± 0.00251
GTATTATA	0.377 ± 0.042
ATAGCCGG	0.22519 ± 0.00017
ATCATAAG	0.286 ± 0.0333
GCGTATAC	0.295 ± 0.011
GAGATCTC	0.292 ± 0.0824
AAGGGATT	0.188 ± 0.061
CGATCCCC	0.437 ± 0.041
AAGGTGTC	0.373 ± 0.0231
CCCTATCA	0.429 ± 0.0145
AATATCTC	0.274 ± 0.0766
CCCATATC	0.4689 ± 0.00434
ACTTGTAT	0.246 ± 0.0178
GATCCGTA	0.383 ± 0.00781
ATCATTCG	0.294 ± 0.00745
ATAACCCC	0.251 ± 0.0341
GTATACGA	0.308 ± 0.0266
GTGTATCA	0.4623 ± 0.00404

Sequence	binding signal [E-score]
GTTGGATA	0.295 ± 0.00342
ATCCTAAA	0.184 ± 0.0231
AGCGATAT	0.42 ± 0.0465
GTATTCCA	0.202 ± 0.0137
ACCGGATC	0.417 ± 0.0393
TCCATCAA	0.168 ± 0.0474
TGTATACA	0.3188 ± 0.000346
ATATGTAG	0.151 ± 0.0301
TATATACA	0.284 ± 0.0122
CAATACTC	0.297 ± 0.043
CCCCGATC	0.346 ± 0.0685
CGATTAAA	0.156 ± 0.0382
GAGCGATC	0.279 ± 0.0379
ACCCAGCT	0.181 ± 0.00331
GATCAATC	0.366 ± 0.0109
AGGTGTCC	0.274 ± 0.042
CAATACCG	0.354 ± 0.0156
AATACCCA	0.2902 ± 0.00209
ATCGGATA	0.423 ± 0.00904
ACGGATCC	0.386 ± 0.0442
CCGCATCC	0.159 ± 0.0829
CGACACCA	0.416 ± 0.0371
ATCCCGCC	0.27 ± 0.00284
CCGTATAG	0.239 ± 0.00962
CTACACCC	0.263 ± 0.044
AGAGTATC	0.465 ± 0.0179

Sequence	binding signal [E-score]
ATCGGGTC	0.285 ± 0.0351
CTGGATCC	0.351 ± 0.0527
ACGTATTC	0.234 ± 0.0548
ATAGCCTG	0.205 ± 0.031
ATATTCCC	0.305 ± 0.0527
GTGGACAC	0.182 ± 0.0385
CCGCGGTA	0.194 ± 0.102
ATACGCCC	0.275 ± 0.0117
ATTGAGAC	0.212 ± 0.0411
AAGAGTAT	0.277 ± 0.117
CTATCAAA	0.258 ± 0.141
ATATAATA	0.322 ± 0.053
CTGGGATC	0.297 ± 0.0767
GGATAATA	0.328 ± 0.0761
CTCTCCCC	0.164 ± 0.0775
AGTGATAT	0.451 ± 0.0283
CGACAGAA	0.153 ± 0.115
ACGATATA	0.296 ± 0.0641
ACCTATCA	0.336 ± 0.0088
GTGATCTA	0.2979 ± 0.000552
